# Experimental data from the antibiotic and cytotoxicity screens of Wong et al. (2023).
# Hit rate of the full screen: of about 39,000 compounds, about 1,500 (3.8%) were called active. This excerpt belongs to a sample that is enriched for actives.
# Tested on: HSkMC (human skeletal muscle cells)
# Test: cytotoxicity call (relative viability < 0.9)
# Settings: 10 µM
row,SMILES,cytotoxicity call
1,COCC(=O)N1C[C@H](C)[C@@H](OC)CN(C)C(=O)c2cc(NC(=O)Nc3cccc(F)c3)ccc2OC[C@@H]1C,inactive
2,C[C@H](CO)N1C[C@H](C)[C@@H](CN(C)C(=O)Nc2ccc(C(F)(F)F)cc2)Oc2ccc(NC(=O)Cc3ccccc3)cc2CC1=O,inactive
3,C[C@H]1CCCCO[C@@H](CN(C)Cc2ccc3c(c2)OCO3)[C@@H](C)CN([C@@H](C)CO)C(=O)c2cc(NC(=O)Nc3cccc4ccccc34)ccc2O1,active
4,CC(=O)n1cc([C@H]2C=C(C(=O)NCc3ccccc3)O[C@@H](OCc3ccc(CO)cc3)C2)c2ccccc21,inactive
5,C[C@@H]1CCCCO[C@@H](CN(C)Cc2ccc(Cl)c(Cl)c2)[C@@H](C)CN([C@H](C)CO)C(=O)c2cc(NC(=O)Cc3ccccc3)ccc2O1,active
6,C[C@@H]1CN([C@H](C)CO)C(=O)c2cccc(NS(=O)(=O)c3cccs3)c2O[C@H]1CN(C)C(=O)Nc1cccc2ccccc12,active
7,C[C@@H]1CCCCO[C@@H](CN(C)Cc2ccncc2)[C@H](C)CN([C@H](C)CO)C(=O)c2cc(NC(=O)Cc3ccccc3)ccc2O1,inactive
8,CN(C)CC(=O)N1[C@@H]2c3cccc(=O)n3C[C@H]1[C@H](CO)[C@H]2C(=O)NCc1ccccc1,inactive
9,"C=C1CCC=C(C)CCC2C1CC2(C)C.O (single isomer, unassigned; (-)) [(-)E-CARYOPHYLLENE hydrate ]",inactive
10,C[C@@H]1CCN(C(=O)[C@H](CCCNC(=N)N)NS(=O)(=O)c2cccc3c2NC[C@H](C)C3)[C@@H](C(=O)O)C1,inactive
11,Cn1c(=O)c2c(nc(SCSc3nc4c(c(=O)n(C)c(=O)n4C)n3C)n2C)n(C)c1=O,inactive
12,Cc1ccc(S(=O)(=O)Nc2ccc3c(c2)CC(=O)N([C@@H](C)CO)C[C@H](C)[C@@H](CN(C)Cc2ccc(Oc4ccccc4)cc2)O3)cc1,active
13,COc1ccc([Si](C)(C)[C@H]2[C@H](CCO)O[C@@]3(C(=O)N(Cc4ccccc4)c4ccc(N5C(=O)c6cccc7cccc5c67)cc43)[C@@H]2C)cc1,inactive
14,O=C(CCCCCCC(=O)Nc1ccc([C@H]2C[C@H](c3ccccc3)O[C@H](c3ccc(Oc4ccccc4)cc3)O2)cc1)NO,active
15,CC(C)NC(=O)Nc1ccc2c(c1)C(=O)N([C@H](C)CO)C[C@@H](C)[C@H](CN(C)S(C)(=O)=O)OCCCC[C@@H](C)O2,inactive
16,O=C(CNc1ccc2c(c1)oc1ccccc12)c1ccc(F)cc1,inactive
17,C[C@H]1CN([C@@H](C)CO)C(=O)Cc2cc(NC(=O)Nc3ccc(C(F)(F)F)cc3)ccc2O[C@H]1CN(C)C(=O)Nc1ccc(F)cc1,inactive
18,CC=Cc1ccc2n(c1=O)C[C@H]1[C@H](CO)[C@@H](C(=O)NCCc3cn(C)cn3)N(C(=O)C3CC3)[C@@H]21,inactive
19,COc1ccc(S(=O)(=O)N(C)C[C@H]2Oc3c(NC(=O)c4ccncc4)cccc3C(=O)N([C@@H](C)CO)C[C@H]2C)cc1,inactive
20,CCCC[P+](CCCC)(CCCC)Cc1ccc(NC(=O)[C@H](Cc2ccc3ccccc3c2)N/C(=N/C2CCCCC2)NC2CCCCC2)cc1,inactive
21,C[C@@H]1CC[C@@]2(OC1)O[C@H]1C[C@H]3[C@H]4CC=C5C[C@@H](O[C@@H]6O[C@H](CO)[C@@H](O[C@@H]7O[C@@H](C)[C@H](O)[C@@H](O)[C@H]7O[C@@H]7O[C@@H](C)[C@H](O)[C@@H](O)[C@H]7O)[C@H](O)[C@H]6O)CC[C@]5(C)[C@@H]4CC[C@]3(C)[C@H]1[C@@H]2C,active
22,O=C(O)Cc1cccc(OCCCN(Cc2cccc(C(F)(F)F)c2Cl)CC(c2ccccc2)c2ccccc2)c1,inactive

row,SMILES,cytotoxicity call
1,C/C(=C\CC[C@@H](C)[C@H]1C[C@@H](O)[C@@]2(C)[C@H]3CC[C@H]4C(C)(C)[C@@H](O[C@@H]5O[C@@H](CO[C@H]6OC[C@@H](O)[C@@H](O)[C@@H]6O)[C@@H](O)[C@@H](O)[C@@H]5O)CC[C@@]45C[C@@]35C[C@@H](O)[C@]12C)C(=O)O[C@H]1O[C@@H](CO)[C@@H](O)[C@@H](O)[C@@H]1O,inactive
2,NCc1cn(Cc2ccc(Cl)c(Cl)c2)cn1,inactive
3,N=C(N)N.O=C(O)O,inactive
4,CN(C)C(=O)c1cccc(-c2cccc(-c3nc(C(=O)NC4CCCCC4)cc4c3[C@@H](CCO)N([S@@](=O)C(C)(C)C)C4)c2)c1,active
5,C[C@@H]1CCCCO[C@H](CN(C)C(=O)c2ccncc2)[C@H](C)CN([C@H](C)CO)C(=O)c2cc(NC(=O)C3CCCCC3)ccc2O1,inactive
6,O=C(O)CNC(=O)C(=O)O,active
7,Cc1noc(C)c1NC(=O)N(C)C[C@@H]1Oc2ccc(NC(=O)C3CC3)cc2C(=O)N([C@H](C)CO)C[C@H]1C,inactive
8,C[C@H](CO)N1C[C@H](C)[C@@H](CN(C)Cc2ccc(Oc3ccccc3)cc2)Oc2ccc(NC(=O)Nc3ccccc3)cc2CC1=O,inactive
9,COc1cc(O)c2c(=O)cc(C)oc2c1CC=C(C)C,inactive
10,CC1(C)CCC2(C(=O)O)CCC3(C)C(=CCC4C5(C)CCC(O)C(C)(C)C5CCC43C)C2C1 (centres undefined),inactive
11,C[C@H]1CN([C@@H](C)CO)C(=O)Cc2cc(NC(=O)Cc3ccccc3)ccc2O[C@@H]1CN(C)S(=O)(=O)c1cn(C)cn1,inactive
12,Cc1onc(NS(=O)(=O)c2ccccc2-c2ccc(-c3ncco3)cc2CN(C)C(=O)CC(C)(C)C)c1C,inactive
13,Cc1noc(C)c1S(=O)(=O)Nc1ccc2c(c1)CC(=O)N([C@H](C)CO)C[C@H](C)[C@@H](CN(C)S(=O)(=O)c1cccs1)O2,inactive
14,Cc1ccc(S(=O)(=O)N(C)C[C@@H]2OCCCC[C@H](C)Oc3ccc(NC(=O)Nc4ccc(F)cc4)cc3C(=O)N([C@@H](C)CO)C[C@@H]2C)cc1,inactive
15,C[C@H]1CN([C@@H](C)CO)C(=O)Cc2cc(NC(=O)Nc3cccc4ccccc34)ccc2O[C@@H]1CN(C)CC1CCCCC1,active
16,Cc1ccc(S(=O)(=O)N(C)C[C@@H]2Oc3c(NS(C)(=O)=O)cccc3C(=O)N([C@H](C)CO)C[C@H]2C)cc1,inactive
17,C[C@H](CO)N1C[C@H](C)[C@@H](CN(C)Cc2ccc(C(=O)O)cc2)OCCCC[C@H](C)Oc2ccc(NC(=O)Nc3ccccc3)cc2C1=O,inactive
18,C[C@H](CO)N1C[C@H](C)[C@@H](CN(C)Cc2ccc(C(=O)O)cc2)OCCCC[C@H](C)Oc2ccc(NC(=O)CCC(F)(F)F)cc2C1=O,inactive
19,C[C@H]1CN([C@@H](C)CO)C(=O)c2cc(NC(=O)Nc3ccc(F)cc3)ccc2O[C@H]1CN(C)Cc1ccc(-c2ccccc2)cc1,inactive
20,COc1ccc([Si](C)(C)[C@@H]2[C@@H](CCn3cc(CCO)nn3)O[C@]3(C(=O)N(Cc4ccc(N5C(=O)c6cccc7cccc5c67)cc4)c4ccccc43)[C@H]2C)cc1,active
21,C[C@@H]1CN([C@H](C)CO)C(=O)c2cc(N(C)C)ccc2O[C@@H](C)CCCCO[C@H]1CN(C)C(=O)Nc1cccc2ccccc12,inactive
22,C[C@H](CO)N1C[C@H](C)[C@@H](CN(C)Cc2ccccc2)OCCCC[C@H](C)Oc2ccc(NC(=O)c3ccncc3)cc2C1=O,inactive
